Source: PubChem BioAssay (Tox21)
Results filed as inconclusive are left out. Activity calls are given as the source filed them. The call rests on the fitted dose curve; in most records, active means well fitted activation curve with a large enough effect in the repeat runs; inconclusive means weak or mixed curves; inactive means flat fitted curve, though single readings scatter.

Experiment: A CellTox Green Cytotoxicity Assay to monitor cytotoxicity in HEK293 cells - 24 hour (AID 1224875); further: nearly all actives have a fitted effect of over 45% in size
Details: CellTox Green fluorescence; series mostly up to 76.8 µM; activity change: at the top concentration
Description: National Center for Advancing Translational Sciences [NCATS]
NIH Chemical Genomics Center [NCGC]
U.S. Environmental Protection Agency [EPA]
National Institutes of Environmental Health Sciences [NIEHS]
National Toxicology Program [NTP]
Cell-based models are critical for drug discovery. Determining the natural cytotoxic effects resulting from test compounds is an essential research activity. A CellTox Green Cytotoxicity Assay to monitor cytotoxicity in real time of continues cell culture during 40 hours of the compound treatment was used to screen Tox21 10K library compounds in Hek293 cells. CellTox Green Cytotoxicity Assay is a nonlytic, homogeneous, biofluorescent method to measure cytotoxicity in cell culture after experimental manipulation. The assay system uses a proprietary asymmetric cyanine dye that is excluded from viable cells but preferentially stains the dead cell's DNA. […] Viable cells produce no appreciable increases in fluorescence. Therefore, the fluorescence signal produced by the binding interaction with dead cell DNA is proportional to cytotoxicity.
The mixture of Hek293 cell suspension and reagents were dispensed at 600cells/6 ul/well in 1536-well tissue culture treated black solid bottom plates using a Multidrop dispenser. After the assay plates were incubated at a 37 C/5% CO2 incubator for 5 hours, 23 nL of compounds dissolved in DMSO, positive and negative controls was transferred to the assay plate by a pintool work station. The plates were incubated at 37 C for 40 hours. The fluorescence intensity were measured at 0h, 8h, 16h, 24h, 32h and 40h time points using ViewLux plate reader during compound treatment.
On the % scale 0 is the no-effect control and ±100 the full control effect.

| Structure (SMILES) | activity change |
| --- | --- |
| CC1OCCC1=O (stereo not given) | 2.59% (inactive) |
| CC(=O)C(C)O (stereo not given) | -2.54% (inactive) |
| CCC(=O)CC | -0.899% (inactive) |
| COC(=O)c1cc(Cl)cc(Cl)c1 | 9.2% (inactive) |
| CC1=NN(c2ccc(S(=O)(=O)O)cc2)C(=O)C1 | 1% (inactive) |
| CCOc1ccccc1OCC1CNCCO1 (stereo not given) | -2.75% [at 35.3 µM, hits give high values] (inactive) |
| CC(C)OC(=O)OCOP(=O)(CO[C@H](C)Cn1cnc2c(N)ncnc21)OCOC(=O)OC(C)C | 1.85% [at 35.3 µM, hits give high values] (inactive) |
| O=C(O)CSCC(=O)NC1CCSC1=O (stereo not given) | 2.45% [at 35.3 µM, hits give high values] (inactive) |
| CC(=O)CC(=O)OC(C)(C)C | 2.14% (inactive) |
| CCN(CC)CCN | -8.28% [at 35.3 µM, hits give high values] (inactive) |
| CC/C=C\CCOC(=O)c1ccccc1O | -6.06% (inactive) |
| Cc1cc(-c2ccccc2)nnc1NCCN1CCOCC1 | 17.4% [at 35.3 µM, hits give high values] (inactive) |
| NCc1ccc(S(N)(=O)=O)cc1 | -9.89% [at 35.3 µM, hits give high values] (inactive) |
| COc1cc2c(cc1OC)CN(C(=O)[C@H](C)N[C@@H](CCc1ccccc1)C(=O)O)[C@H](C(=O)O)C2 | -11.9% [at 35.3 µM, hits give high values] (inactive) |
| CO/N=C(/C(=O)N[C@@H]1C(=O)N2C(C(=O)[O-])=C(C[n+]3ccn4ncccc43)CS[C@H]12)c1nsc(N)n1 | -1.03% [at 35.3 µM, hits give high values] (inactive) |
| CN(C)CCCCl | -8.31% (inactive) |
| C=C(C)C1CC=C(C)C(=O)C1 (stereo not given) | -9.74% (inactive) |
| Cn1c(=O)c2c(ncn2CCO)n(C)c1=O | -2.8% [at 35.3 µM, hits give high values] (inactive) |
| CCNC(=O)NCc1cccc(Cl)c1 | -15.2% [at 35.3 µM, hits give high values] (inactive) |
| Cc1c(Cl)cccc1Cl | -9.82% (inactive) |

| Structure (SMILES) | activity change |
| --- | --- |
| Cc1c(C(=O)c2c[nH]n(C)c2=O)ccc(S(C)(=O)=O)c1C1=NOCC1 | -1.08% [at 35.3 µM, hits give high values] (inactive) |
| O=C(O)[C@H](O)c1ccccc1 | -39.7% [at 35.3 µM, hits give high values] (inactive) |
| C/C=C(\C)C(C)=O | -1.11% (inactive) |
| CCCCCCC1(C)CCC(=O)O1 (stereo not given) | -2.29% (inactive) |
| C/C(CC(C)C)=N\O | 0.147% (inactive) |
| COc1cc(/C=C/C(N)=O)cc(OC)c1OC | 0.859% [at 35.3 µM, hits give high values] (inactive) |
| C=CCOC(=O)CCCCCC | 3.84% (inactive) |
| CC(C)C[C@@H]1[C@H](c2ccccc2)OC(=O)N1CCCN1CCCCCC1 | 2.69% [at 35.3 µM, hits give high values] (inactive) |
| CC(Oc1cc(Cl)ccc1Cl)C(=O)O (stereo not given) | 1.01% (inactive) |
| CO[Si](CCCn1c(=O)n(CCC[Si](OC)(OC)OC)c(=O)n(CCC[Si](OC)(OC)OC)c1=O)(OC)OC | -10.4% [at 35.3 µM, hits give high values] (inactive) |
| OC1OCCOC1O (stereo not given) | -6.6% (inactive) |
| CC(C)COC(=O)c1ccccc1 | 17% (inactive) |
| Cc1c(N)cccc1Cl | -4.48% (inactive) |
| CCCCCCCCCOC(=O)c1ccccc1C(=O)OCCCCCCCCC | -3.9% (inactive) |
| Cc1ccc(C(=O)O)cc1[N+](=O)[O-] | -0.591% (inactive) |
| C=CCCCCCCCCC(=O)OCCCC | 9.13% (inactive) |
| O/N=C/C=N/O | -4.8% (inactive) |
| C=C(C)[C@@H]1CC=C(C)C(=O)C1 | 0.115% (inactive) |
| CC(O)COC(C)(C)C (stereo not given) | 8.24% (inactive) |
| C=CC(=O)OCC1CCCO1 (stereo not given) | -2.44% (inactive) |
